These results are taken from PubChem BioAssay AID686971 (National Center for Advancing Translational Sciences (NCATS), 2013).

Each structure is given as a SMILES string. Hit rate of the full screen: of about 360,000 compounds, about 7,500 (2.1%) were called active. Inconclusive results (about 8%) are left out. Calls follow the shape of the dose curve; as a rule, active = well fitted cell-killing curve with a large enough effect; inconclusive = small, poorly fitted or top-dose-only effect, or effect the other way, or another doubt; inactive = no such curve, though single readings can be large or run the other way. What follows is part of a selection rich in actives, with near analogues and random picks from the rest. Where a call stands in place of a potency, no number is given.
Potency is read from the fitted curve at half-maximal effect.

A short description of this assay: qHTS for induction of synthetic lethality in tumor cells producing 2HG: qHTS for the HT-1080-IDH1KD cell line. Particulars: HT-1080 IDH1 knockdown viability, ATP luminescence, 48 h; series mostly up to 46.1 µM. A digest of the protocol:
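After a 2 h attachment period, IDH1KD HT-1080 cells took pin-transferred compound for 48 h at 37 °C; ATP-based luminescence after 10 min room-temperature reagent incubation reported viability.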
As to `CSc1ncnc2c1ncn2CCCNCc1ccco1`, the Potency entry was “inactive”.
The same measure for `CC1CCCCC1NC(=O)/C(C#N)=C/C=C/c1ccccc1[N+](=O)[O-]` (configuration not stated): 4.61 µM (active); for `CCS(=O)(=O)Nc1ccc(C2=NN(C(C)=O)C(c3cccs3)C2)cc1` (configuration not stated): 16.4 µM (active); for `COC(=O)C[C@H]1C[C@@H]2c3cc(N(C)C)ccc3O[C@@H]2[C@H](CO)O1`: “inactive”.
`CCCCCc1c(C)nc(N2CCN(Cc3ccc4c(c3)OCO4)CC2)[nH]c1=O`: the Potency entry is “inactive”.
The figure for `Cc1nc2c(OCc3ccc(Cl)cc3Cl)cccn2c1N(C)CC1CC1` is 14.6 µM (active); for `N#Cc1c(NC(=O)C2CCCO2)sc2c1CCCCC2` (configuration not stated) it is “inactive”; for `COc1ccc(-c2c(-c3ccc(OC)cc3O)nc(C)nc2C(F)(F)F)cc1` it is “inactive”.
As for `COc1ccc(C(C(O)C(=O)c2c[nH]c3ccccc23)N2CCN(c3ccccc3)CC2)cc1` (configuration not stated), the Potency result was “inactive”.
Take `CCCCN1C(=O)C(CC(=O)NCc2cccs2)CC(C(=O)N2CCCCCC2)=C1C` (configuration not stated): the Potency entry is “inactive”.
In the case of `COC(=O)CSC1=C(C#N)C(c2ccccc2OC)C(C(=O)OC)C(=O)N1` (configuration not stated), the Potency result was “inactive”.
As to `CC(C)OC(=O)c1ccc(NCc2cc(O)ccc2O)cc1Cl`, the Potency was 23.1 µM (active).
The entry for `O=C(Nc1cnn(Cc2ccc(Cl)cc2)c1)C1CCCC1` is “inactive”; for `COc1ccccc1NC(=O)C(CC(=O)O)Cc1cc(C)cc(C)c1` (configuration not stated) it is “inactive”.
The same measure for `CCOc1ccc(CCN2C(=O)C(=O)N([C@@H](Cc3ccc(O)cc3)CN3CCC[C@H]3CN3C(=O)C(=O)NC[C@@H]3CC(C)C)C[C@@H]2Cc2ccccc2)cc1`: “inactive”.
The figure for `CCCOc1ccccc1C1CC(=O)Nc2cc3c(cc21)OCO3` (configuration not stated) is 1.84 µM (active); for `CC1(C(=O)NS(=O)(=O)c2ccccc2)CCN1C(=O)c1ccccc1` (configuration not stated) it is “inactive”.
Consider `Cc1ccc(S(=O)(=O)N2CC[C@H]3[C@@H](C2)C(=O)C[C@@H](c2ccccc2)N3S(=O)(=O)c2ccc(C)cc2)cc1`, for which the Potency result is “inactive”.
As for `Cc1ccc(NC(=O)[C@H](Cc2ccccc2)NC(=O)CC[C@H]2O[C@@H](n3ccc(=O)[nH]c3=O)[C@H](O)[C@@H]2O)cc1C`, the Potency result is “inactive”.
For the compound `CCCCN(C(C)=O)c1ccc2c(c1)C1CC2CCN1Cc1ccccc1` (configuration not stated), the Potency result was “inactive”.
With `COc1cc2ccc(C(C)=O)c(O)c2cc1OC`, the Potency result was “inactive”.
The entry for `COc1ccc(CN(C)C(=O)CC(c2ccccc2)c2ccccc2)cc1` is “inactive”; for `O=C(CCl)Nc1cccc(CP(=O)(c2ccccc2)c2ccccc2)c1` it is 5.17 µM (active); for `O=C(CCC(=O)N/N=C/c1ccc(Br)o1)N/N=C/c1ccc(Br)o1` it is “inactive”.
The same measure for `COc1cccc(NC(=O)C2(C)CCN2Cc2ccccc2Cl)c1` (configuration not stated): “inactive”; for `NC(=O)N1CCCC1C(=O)Nc1ccc(Cl)c(Cl)c1` (configuration not stated): “inactive”; for `CC(=O)NC1=NN(C(C)=O)C(C)(c2ccc(C)cc2)S1` (configuration not stated): “inactive”.
In the case of `CCOC(=O)C1CCCN(C(=O)/C=C/c2ccc(OC)cc2)C1` (configuration not stated), the Potency result is “inactive”.
As to `CCc1ccc(C2C(C#N)=C(N)Oc3n[nH]c(CC(=O)OC)c32)cc1` (configuration not stated), the Potency result was “inactive”.
Take `Cc1onc(-c2c(Cl)cccc2Cl)c1C(=O)c1c[nH]c(C(=O)NC2CC2)c1`: the Potency entry was “inactive”.
The entry for `C=CCSC1=C(C#N)C(c2cc(Br)c(O)c(OC)c2)CC(=O)N1` (configuration not stated) is “inactive”; for `O=C(/C=C/c1ccc(Cl)c([N+](=O)[O-])c1)c1ccc(O)cc1` it is 11.6 µM (active).
The same measure for `O=C1c2ccccc2C(c2nc3ccccc3[nH]2)N1c1ccccc1` (configuration not stated): “inactive”.
In the case of `Cc1ccc(S(=O)(=O)C2(S(=O)(=O)c3ccc(C)cc3)CCCC2)cc1`, the Potency was 11.6 µM (active).
As for `C=C1c2c(Cl)ccc(O)c2C(O)=C2C(=O)[C@]3(O)C(O)=C(C(N)=O)C(=O)[C@@H](N(C)C)[C@@H]3[C@@H](O)C12` (some centres not stated), the Potency is 18.4 µM (active).
For the compound `COc1ccc(C(=O)Nc2ccc(C3(C#N)CCCC3)cc2)cc1OC`, the Potency result is “inactive”.
Regarding `CC(C)[C@H](NC(=O)c1ccccc1F)C(=O)Nc1cccc(S(=O)(=O)N2CCOCC2)c1`, the Potency entry is “inactive”.
The same measure for `CC(C)NC(=O)c1ccc(Cl)cc1Cl`: “inactive”; for `C[C@H]1CN([C@@H](C)CO)C(=O)CCCn2nncc2CO[C@@H]1CN(C)S(=O)(=O)c1cccc(C#N)c1`: “inactive”; for `Fc1ccc2[nH]c3c(N4CCN(Cc5ccc6c(c5)OCO6)CC4)ncnc3c2c1`: 23.1 µM (active).
As to `COc1cccc(CNC(=O)[C@@H]2CCCN2C(=O)[C@@H]2CCCN2C(=O)c2ccccc2)c1`, the Potency result is “inactive”.
The same measure for `CCc1nc2ccc(C(=O)N3CCC(O)(Cc4ccccc4)CC3)cn2c1N(C)C(=O)Cc1ccccc1`: “inactive”; for `CC(C)(O)C1=C[N+](=O)CC=C1`: “inactive”.
As for `CC1(C)Cc2cccc(OCC(=O)NCc3ccccc3)c2O1`, the Potency result was “inactive”.
Take `C/C(CC1CC(C)(C)OC1=O)=N/Nc1nc(-c2ccccc2)cs1` (configuration not stated): the Potency result is “inactive”.
The same measure for `CCOc1c(OC)cc(C2C(C#N)=C(N)Oc3n[nH]c(-c4ccncc4)c32)cc1OC` (configuration not stated): “inactive”; for `CCCC(=O)N1CCC1(C)C(=O)NCc1ccc(SC)cc1` (configuration not stated): “inactive”.
`Nc1nc2c(Br)ccc(Br)c2cc1C(=O)NCCc1ccccc1`: the Potency entry was “inactive”.
For the compound `CCN(CC)CCCSc1nc2ccccc2s1`, the Potency result is “inactive”.
The same measure for `CCn1cc(CN2CCC(C(=O)Nc3cccc(-c4cccc(Cl)c4)c3)CC2)c(C)n1`: 20.6 µM (active); for `Cc1ccc(C(=O)Nc2nc3ccc(Cl)cc3s2)o1`: “inactive”.
The entry for `COC(=O)COc1cccc2c(=O)n(CC(=O)NCCc3ccc(OC)c(OC)c3)ccc12` is “inactive”.
The same measure for `CC1(C(=O)NS(=O)(=O)c2cccc(F)c2)CCN1C(=O)c1cccc2ccccc12` (configuration not stated): “inactive”; for `COC(=O)c1ccc(NC(=O)Nc2ccc(C)cc2)cc1`: “inactive”; for `C=CCc1ccc(OCCOc2cccc(/C=N/n3cnnc3)c2)c(OC)c1`: “inactive”.
For the compound `CC1Cc2[nH][nH]c(=O)c2C(C2CCCC2)O1` (configuration not stated), the Potency entry is “inactive”.
The same measure for `O=C(CNC(=O)c1cccs1)N/N=C/c1cccc(Br)c1`: “inactive”; for `CSc1ccc(CN2CCC2(C)C(=O)Nc2ccc(C)c(O)c2)cc1` (configuration not stated): “inactive”.
For the compound `CCCCNC(=O)C1CCCNC1=O` (configuration not stated), the Potency entry is “inactive”.
The same measure for `Cc1cccc(NC(=O)c2nc(S(=O)(=O)Cc3ccccc3)ncc2Cl)c1`: 6.51 µM (active); for `COc1ccc(-c2nnc(-c3ccc4ccccc4c3)o2)cc1`: “inactive”; for `O=C(Nc1ccc(F)cc1)Nc1nnc([C@H]2C[C@H](O)[C@@H](CO)O2)s1`: “inactive”.
